Inhibition data for 89 molecules are collected here from PubChem BioAssay AID1645857 (Buhrlage Lab, Dana-Farber Cancer Institute and Novartis …, 2021).

Hit rate of the full screen: of about 47,000 compounds, about 1,400 (3%) were called active. Many of the other results were omitted from the sample, so actives are more common in it than they were. Values without a mark were called inactive. Cut-off read from the data, not from the text of the source: active = inhibition above about 30%; inactive = the rest.

In this experiment the target is Ubiquitin carboxyl-terminal hydrolase 28 (Homo sapiens) (UniProt Q96RU2). Nature of the experiment: blocks human USP28 ubiquitin-rhodamine cleavage (AID 1645857). Conditions: purified USP28, Ub-rhodamine cleavage fluorescence, 30 min; at 25 µM; stronger effect = higher value.
Sequence of Ubiquitin carboxyl-terminal hydrolase 28 (Homo sapiens) (Q96RU2 whole entry, looked up): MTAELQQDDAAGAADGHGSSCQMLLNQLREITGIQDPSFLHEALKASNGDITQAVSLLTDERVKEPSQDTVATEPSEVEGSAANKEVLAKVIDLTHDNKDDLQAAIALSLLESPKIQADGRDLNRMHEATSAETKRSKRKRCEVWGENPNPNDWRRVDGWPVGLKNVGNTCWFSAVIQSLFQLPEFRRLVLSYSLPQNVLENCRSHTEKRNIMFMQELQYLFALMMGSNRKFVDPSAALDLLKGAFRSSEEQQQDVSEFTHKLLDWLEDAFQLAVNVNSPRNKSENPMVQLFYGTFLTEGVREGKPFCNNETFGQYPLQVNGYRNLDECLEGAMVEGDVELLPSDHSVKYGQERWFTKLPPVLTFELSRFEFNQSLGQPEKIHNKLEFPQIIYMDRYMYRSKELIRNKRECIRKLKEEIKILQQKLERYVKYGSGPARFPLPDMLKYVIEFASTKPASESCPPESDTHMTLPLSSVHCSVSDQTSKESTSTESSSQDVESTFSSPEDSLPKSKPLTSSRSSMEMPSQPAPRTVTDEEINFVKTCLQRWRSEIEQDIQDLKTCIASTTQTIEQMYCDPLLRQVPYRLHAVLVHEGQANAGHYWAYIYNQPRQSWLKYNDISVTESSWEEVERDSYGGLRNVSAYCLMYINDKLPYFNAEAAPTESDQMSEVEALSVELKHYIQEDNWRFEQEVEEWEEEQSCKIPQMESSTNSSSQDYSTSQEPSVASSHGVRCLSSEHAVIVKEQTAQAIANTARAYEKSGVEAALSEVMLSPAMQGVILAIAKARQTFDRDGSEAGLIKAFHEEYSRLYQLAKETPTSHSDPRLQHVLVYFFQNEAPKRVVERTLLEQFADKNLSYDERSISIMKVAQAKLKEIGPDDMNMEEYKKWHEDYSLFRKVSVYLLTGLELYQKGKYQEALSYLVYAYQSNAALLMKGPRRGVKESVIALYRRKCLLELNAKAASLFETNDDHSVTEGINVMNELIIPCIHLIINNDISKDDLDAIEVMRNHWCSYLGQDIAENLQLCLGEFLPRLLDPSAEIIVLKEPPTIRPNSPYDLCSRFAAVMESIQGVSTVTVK
What is called inhibition is the drop in the measured response relative to a control, in per cent. As for `Cc1ccc(C(=O)Nc2nc3c(s2)CCC3C(=O)NCc2ccncc2)cc1` (centres undefined), the inhibition is 37.1% (active).
In the case of `CN(Cc1cccnc1Oc1ccccc1)C(=O)c1cnccn1` it was -1.11%.
With `COc1cccc(C2C(C(=O)Nc3ccccc3C)=C(C)Nc3ncnn32)c1OCc1ccccc1` (centres undefined), the inhibition is 2.46%.
In the case of `O=C(Cc1cccc2ccccc12)Nc1nc2ccc(F)cc2s1` it was 55.7% (active); in that of `Cc1cccc(CNC(=O)C2CCN(c3cnc4nccnc4c3)CC2)c1`, -81.1%.
Take `Cn1cc(CCNC(=O)Nc2cc(F)ccc2F)c2cccnc21`: the inhibition was 44.1% (active).
Next, `O=C(Cn1c(=O)n(Cc2ccc3c(c2)OCO3)c(=O)c2ccccc21)NCc1ccco1`: 26.3%; `Cc1cc(C)n2nc(C(=O)N(C)C(c3ccccc3)c3ccccc3)nc2n1`: 5.86%.
Next, `CCc1nc(SCC(=O)Nc2cccc3ccccc23)c2oc3ccccc3c2n1`: 2.85%; `COc1ccc(C(=O)N2CCCN(c3ncccc3-c3nc(C)no3)CC2)cc1`: 5.18%.
As to `Cc1ccnc(Nc2nc(-c3ccccc3)c3cc(Cl)ccc3n2)n1`, the inhibition is 12.6%.
Next, `Cc1nc(C2CCCN(C(=O)c3cccnc3N)C2)nc2c1CC(=O)N2Cc1ccccc1` (centres undefined): -6.04%; `Cc1cc(C(F)(F)F)n2nc(C3CCN(C(=O)c4cc5ccccc5s4)C3)cc2n1` (centres undefined): 17.6%; `C=C1CCC2[C@](C)(CCC[C@]2(C)C(=O)OC)[C@H]1CCc1ccoc1C[N+](C)(C)Cc1ccccc1` (some centres undefined): 50.6% (active).
Next, `Fc1ccc(-n2cc(-c3ccccc3)c3c(NCc4ccco4)ncnc32)cc1`: -4.6%; `COc1ccc(C(=O)N2CCc3cc4ccccc4nc32)cc1OC`: -5.16%.
For `CCC(C)[C@H](NS(=O)(=O)c1ccc(C)cc1)C(=O)N1CCC(C(=O)N[C@H](Cc2c[nH]c3ccccc23)C(=O)O)CC1` (some centres undefined), the inhibition is -2.54%.
In the case of `COc1ccc(CCNC(=O)CCCn2c(=O)c3ccccc3n(CC(=O)OCc3ccccc3)c2=O)cc1OC` it was 26.2%.
`COc1ccc(CC(=O)Nc2ccc3c(c2)CN(C(=O)c2ccco2)CC3)cc1`: the inhibition is 23.1%.
Next, `O=C(NCCc1ccccc1)c1ccc2c(=O)n(Cc3ccco3)c(=O)n(Cc3cccc([N+](=O)[O-])c3)c2c1`: 73.4% (active); `COc1ccccc1NC(=O)N1CCN(Cc2nc3ccccc3o2)CC1`: -5.25%; `Cc1cccc(OCc2nnc(C3(c4ccc(F)cc4)CCOCC3)o2)c1`: 13.2%.
As to `O=C1NC2(CCCc3ccccc32)C(=O)N1Cc1csc(-c2ccc(Cl)cc2)n1` (centres undefined), the inhibition was 2.68%.
For `Cc1ccc(C(=O)Nc2cccc3c2CCCC3)cc1C`, the inhibition was 1.01%.
Next, `CC(C)(C)c1ccc(/C=C/C(=O)NCCCn2ccnc2)cc1`: -4.88%; `CCN1C(=O)CCc2cc(NC(=O)Cc3ccc(OC)c(Cl)c3)ccc21`: 2.71%; `CCOc1ccc2nc3sc(C(=O)N4CCCC4)c(N)c3cc2c1`: -2.52%.
In the case of `c1ccc(-c2ccc(NCc3ccc4c(c3)OCO4)nn2)cc1` it was 61.2% (active).
Next, `Cn1nc(C2CCCN(Cc3cc(F)cc(F)c3)C2)c2nccnc21` (centres undefined): -9.38%.
On to `Fc1cccc(Nc2nc(-c3ccncc3)nc3c2CCC3)c1`, for which the inhibition is 5.32%.
In the case of `CC1CCCCN1Cc1nc2c([nH]1)c(=O)n(C)c(=O)n2C` (centres undefined) it was -0.186%; in that of `Cc1c(-c2nn3c(-c4ccco4)nnc3s2)cccc1[N+](=O)[O-]`, 33.6% (active); in that of `Cc1nc2ccccc2c(=O)n1CC(=O)N1CCCc2ccccc21`, 6.83%.
In the case of `COc1cccc(-c2noc(CN3CCCC3c3cc(OC)ccc3OC)n2)c1` (centres undefined) it was -19.5%.
`O=C1C(O)=C(c2ccc(O)c(O)c2)C(=O)C(O)=C1c1ccccc1`: the inhibition was 66.9% (active).
Regarding `CC(C)c1ccc(OCC(=O)NCc2nnnn2-c2ccc(Cl)cc2)cc1`, the inhibition was 20.1%.
Take `CCCCn1c(=O)c(CCC(=O)OCC(=O)Nc2ccc(C)c(Cl)c2)nc2ccccc21`: the inhibition is -33.9%.
Next, `COc1ccc(CCNC(=O)c2ccc3ccccc3c2)cc1OC`: 54.7% (active); `O=C(c1ccc(N2CCCC2)nn1)N1CCN(c2ccccn2)CC1`: 2.13%.
Next, `NCCCC(=O)N1CCC2(CC1)C(=O)NCN2C(=O)Cc1ccccc1`: -0.0141%.
Next, `CC1CCN(S(=O)(=O)N2CCCC(C(=O)Nc3ccccc3Cl)C2)CC1` (centres undefined): -2.94%.
`CSc1ccccc1NC(=O)c1ccc(N2CCCC2)nn1`: the inhibition was 3.05%.
Regarding `CCc1nnc(C2CCN(C(=O)c3ccc(F)cc3F)CC2)s1`, the inhibition was -5.47%.
Next, `CCn1c(SCc2cccc(C)c2)nnc1-c1cnccn1`: 58.5% (active).
In the case of `Cc1ccc(N2CCCS2(=O)=O)cc1NC(=O)Cc1ccc(Cl)cc1` it was 33.1% (active); in that of `Cc1ccc(Cl)cc1NC(=O)N1CCc2nc(N3CCCCC3)ncc2C1`, -54.3%.
In the case of `CCc1ccc(-n2c(SC(CC)C(=O)NCCOC)nc3n[nH]c(C)c3c2=N)cc1` (centres undefined) it was -17.1%.
Consider `Cc1ccc(-c2nnc(CCC(=O)O)o2)cc1`, for which the inhibition was -0.555%.
In the case of `O=C(COc1ccccc1)N1CCc2[nH]nc(-c3ccccc3)c2C1` it was 5.14%; in that of `Cc1cc(N)nc2c1c(C)nn2-c1ncc(C(F)(F)F)cc1Cl`, -20.8%.
Take `CCOc1ccc2[nH]c3c(=O)n(Cc4cccnc4)cnc3c2c1`: the inhibition was 13.7%.
As to `Cn1cc(CCNC(=O)c2cc3ccccc3[nH]2)c2cccnc21`, the inhibition was 63.9% (active).
Next, `CC(=O)C(CC(=O)N1CCCC1)C(=O)Nc1ccc(Cl)cc1` (centres undefined): 8.14%; `COc1cccc(N2C(=O)c3cccnc3C2Nc2ccc(C)c(C)c2)c1` (centres undefined): -14.4%.
`Cc1ccc(Cn2c(C(=O)O)c(CNC(C)CCc3ccccc3)c3ccccc32)cc1` (centres undefined): the inhibition was 32.3% (active).
In the case of `COc1cc(N2CC[C@@H]3[C@@H](CO[C@H]3CNC(=O)C3CC3)C2)ncn1` it was 5.25%.
Next, `COc1ccc(NC(=O)CCN2C(=O)c3cccnc3Sc3ccccc32)cc1`: 9.9%; `COC(=O)c1cc2c(ccn2C)n1CC(=O)NC1CCCC1`: -250%.
In the case of `Cn1cc(-c2nc(C(=O)Nc3ccc(F)cc3)cs2)c2cccnc21` it was 21.1%.
Regarding `CC(C)NC(=O)c1csc(-c2ccc(N3CCCC3)nc2)n1`, the inhibition is -10%.
For the molecule `COc1ccc(NC(=O)c2sc(N3CCOCC3)nc2-c2ccccc2)c(OC)c1`, the inhibition is 15.1%.
Regarding `CSc1ncccc1C(=O)Nc1ccnn1C(C)c1ccncc1` (centres undefined), the inhibition is -28.1%.
In the case of `O=C(CCc1nnc2n(Cc3ccc(Cl)cc3)c(=O)c3ccccc3n12)NCCN1CCOCC1` it was -1.7%; in that of `COc1ccc(C(C)=O)cc1CSc1nnc(-c2ccccc2OC)n1CCc1ccccc1`, 5.07%; in that of `CC1CCc2c(sc3ncnc(OCc4cccc([N+](=O)[O-])c4)c23)C1` (centres undefined), 94.8% (active).
Consider `Cc1ccccc1NC(=O)Cc1csc2nc(-c3ccc(F)cc3)cn12`, for which the inhibition is 37.7% (active).
Next, `CCC(Oc1ccccc1)C(=O)NCc1ccc2c(c1)OCO2` (centres undefined): 6.67%.
`CCCOc1ccc(NC(=O)c2ccc(Br)cc2)c2cccnc12`: the inhibition is -10.2%.
Take `O=C(NCc1noc(-c2ccccc2)n1)C1CCCC1`: the inhibition is -13.9%.
Consider `O=C(Nc1nnc(-c2cccc([N+](=O)[O-])c2)o1)C1CCN(S(=O)(=O)c2ccc3c(c2)CCC3)CC1`, for which the inhibition is 46.2% (active).
Next, `CN(C)C(=O)CN1CCC2(CC1)CN(Cc1ccccn1)C(=O)CO2`: 8.76%.
Next, `N#Cc1ccc(C(=O)N2CCN(c3cc(-c4ccccc4)[nH]n3)CC2)cc1`: -11%; `COCCn1ccc(-c2cc(C(=O)N3CCCN(C)CC3)c3ccccn23)n1`: -61%.
With `N#Cc1ccccc1Cn1c(=O)n(CCCC(=O)NCc2ccc(F)cc2)c(=O)c2ccccc21`, the inhibition was 8.1%.
In the case of `Cc1ccc(NC(=O)Cc2nc(-c3ccccc3)n[nH]2)cc1` it was -4.45%.
In the case of `CN(C)CCCNC(=O)/C=C/c1ccc(OCc2c(F)cccc2Cl)cc1` it was 34.5% (active); in that of `Cc1nn(-c2ccccc2)c(C)c1S(=O)(=O)N1CCN(c2ccccn2)CC1`, -7.5%.
Next, `CCCCc1nc2sc3c(SCC(=O)NCc4ccccc4)ncnc3c2c2c1CCC2`: 54.5% (active).
With `CCOc1ccc(Nc2nc(O)c(CC(=O)Nc3cccc(C)c3)s2)cc1`, the inhibition is 27.4%.
Next, `Cc1ccc(-c2ncc(C(=O)Nc3ccccc3C)c(-c3ccncc3)n2)cc1`: -83.7%; `O=C(NCCc1ccccc1)c1ccc2c(=O)nc3c(-c4ccccc4F)n[nH]n3c2c1`: -8.97%.
As for `Cc1noc(CNC(=O)c2cc(-c3ccco3)on2)n1`, the inhibition was -29.2%.
Next, `COc1ccc(NC(=O)C2=C(C)Nc3ncnn3C2c2cccc(OCc3ccc(F)cc3)c2)c(OC)c1` (centres undefined): 46.2% (active); `COc1ccc(NS(=O)(=O)c2cc(NC(=O)/C=C/c3cccc(OC)c3)ccc2OC)cc1`: 19.1%.
In the case of `NS(=O)(=O)c1ccc(CNc2nc(CN3CCCCC3)nc3sc4c(c23)CCC4)cc1` it was -16.9%; in that of `Cc1cc(-c2cc(N)n(-c3ccccc3)n2)c(C)n1-c1cccc(C(F)(F)F)c1`, 3.89%.
For `CN1CCc2onc(-c3cccc(CN)c3)c2C1=O`, the inhibition is 11.5%.
In the case of `CC(C)C(=O)Nc1nc2ccc(CCC(=O)Nc3ccc(F)cc3)cc2s1` it was -0.104%; in that of `C=C1CCC2[C@](C)(CCC[C@]2(C)C(=O)OC)[C@H]1CCc1ccoc1/C=C/C(=O)O` (some centres undefined), 48% (active).
